Structures are written as SMILES. Unmarked numbers belong to inactive results. Calls come from the whole dose curve; as a rule, active = well fitted curve in the direction sought with a large enough effect; inconclusive = small, poorly fitted or top-dose-only effect, or another doubt; inactive = no such curve, though single readings can be large or run the other way.

Hexokinase-4 (Homo sapiens) + Glucokinase regulatory protein (Homo sapiens), sequence (P35557 whole entry, looked up): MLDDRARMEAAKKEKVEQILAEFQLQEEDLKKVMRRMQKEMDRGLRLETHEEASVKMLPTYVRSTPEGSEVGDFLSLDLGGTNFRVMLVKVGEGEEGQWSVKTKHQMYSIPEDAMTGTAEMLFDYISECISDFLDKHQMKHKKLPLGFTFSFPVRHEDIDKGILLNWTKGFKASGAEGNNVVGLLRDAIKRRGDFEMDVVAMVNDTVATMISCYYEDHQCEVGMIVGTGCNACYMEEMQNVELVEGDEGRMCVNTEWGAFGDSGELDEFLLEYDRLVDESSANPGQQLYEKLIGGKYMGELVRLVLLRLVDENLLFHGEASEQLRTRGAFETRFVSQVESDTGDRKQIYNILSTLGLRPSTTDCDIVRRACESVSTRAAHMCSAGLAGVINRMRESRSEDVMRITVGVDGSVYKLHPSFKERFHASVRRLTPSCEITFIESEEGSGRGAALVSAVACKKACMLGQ
Hexokinase-4 (Homo sapiens) + Glucokinase regulatory protein (Homo sapiens), sequence (Q14397 whole entry, looked up): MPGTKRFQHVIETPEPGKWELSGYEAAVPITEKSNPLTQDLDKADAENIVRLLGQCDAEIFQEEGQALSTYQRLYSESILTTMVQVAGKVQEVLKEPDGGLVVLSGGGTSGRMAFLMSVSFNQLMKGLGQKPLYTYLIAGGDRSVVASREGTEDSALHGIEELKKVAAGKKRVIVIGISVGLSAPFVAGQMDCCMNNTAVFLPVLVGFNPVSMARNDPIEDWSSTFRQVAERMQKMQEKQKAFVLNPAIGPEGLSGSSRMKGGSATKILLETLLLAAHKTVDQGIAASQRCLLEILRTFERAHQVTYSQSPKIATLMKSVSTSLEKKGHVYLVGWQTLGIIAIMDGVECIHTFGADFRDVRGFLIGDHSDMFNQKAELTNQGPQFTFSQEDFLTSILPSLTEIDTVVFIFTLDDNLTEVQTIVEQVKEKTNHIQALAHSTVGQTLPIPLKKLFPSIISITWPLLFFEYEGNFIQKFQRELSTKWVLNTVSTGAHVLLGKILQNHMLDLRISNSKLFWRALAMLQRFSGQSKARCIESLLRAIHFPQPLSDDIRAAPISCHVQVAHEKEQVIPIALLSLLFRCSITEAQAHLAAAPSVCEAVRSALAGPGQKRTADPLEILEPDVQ

For this experiment, the target named is Hexokinase-4 (Homo sapiens) + Glucokinase regulatory protein (Homo sapiens) (UniProt P35557+Q14397). Kind of experiment: qHTS assay for inhibitors of recombinant human GCK-GKRP interaction: Diaphorase-coupled assay (AID 743205). As to conditions: G6PDH/diaphorase resorufin fluorescence; series mostly up to 57.5 µM; activity change, positive = activation: at the top concentration. The text has this:
Glucokinase (GCK) is a glucose sensor in hepatocytes and pancreatic beta-cells. Hepatic GCK is regulated by glucokinase regulatory protein (GKRP), which is predominantly localized to the liver. GKRP binds to GCK inhibiting its activity in the fasting state while in the presence of glucose the GKRP is displaced. There is an additional layer of regulation by fructose 1-phosphate and fructose 6-phosphate, which inhibit and enhance the GCK-GKRP interaction, respectively. GCK plays a role in glucose homeostasis and there is an interest in the development of strategies to activate GCK to lower blood glucose levels in type 2 diabetes. To date the majority of effort has focused on direct activation of GCK and the assays developed herein look to activate GCK by inhibiting its binding to GKRP. A compound that inhibits the interaction of GCK with GKRP could be important for the treatment of diabetes and can also be used as a tool compound to further elucidate GCK-GKRP biology. To that end, we have developed a sensitive HTS biochemical assay where in GCK activity is coupled to G6PDH and Diaphorase to interrogate the GCK-GKRP interaction. This assay was screened against a small compound library to look for modulators of activity.
2 uL of substrate (columns 1-48) are dispensed into Greiner, black solid-bottom 1536-well assay plates. Compounds (23 nL) are then transferred via Kalypsys pin tool equipped with 1536-pin array (10 nL slotted pins, V&P Scientific, San Diego, CA). The library compounds are in columns 5-48 and columns 1-4 serve as controls with DMSO in columns 1 and 3 and 26 mM 1:1.5 fold serial of gluckokinase activator (GKA-EMD) in column 2 and 26 mM of the glucokinase activator (GKA-EMD) in column 4. Following addition of compound and a 20 minute incubation, 1 uL of enzyme mix (GST-GCK, FLAG-GKRP and diaphorase) is added to columns 1, 2, 4-48 and 1 uL of no enzyme mix (FLAG-GKRP and diaphorase) is added to column 3 and the fluorescent product resorufin generated from resazurin was monitored on a Viewlux (PerkinElmer, Shelton, CT, USA) with excitation at 525 nm and emission at 590 nm in kinetic mode where the plate was read every minute for 30 minutes. The final concentration of reagents in the reaction are 25 mM Hepes pH 7.6, 25 mM KCl, 2 mM MgCl2, 1.4 mM 2-mercaptoethanol, 0.025% BSA, 0.01% Tween-20, 0.15 mM NADP+, 5 mM glucose, 0.4 mM ATP, 4 U/ml G6PDH, 0.1 mM resazurin, 10 nM GST-GCK, 10 nM FLAG-GKRP, diaphorase (0.1 mg/mL). Data are normalized to DMSO-treated control columns with (maximum signal) and without (minimum signal) enzyme.
A general note: Quantitative high-throughput screening tests each substance at several concentrations.
Take `Cc1cc(O)c2c(c1)C(=O)c1cc(O)cc(O)c1C2=O`: the “activity change, positive = activation” value is -23.6%. For `CC1(C)C(=O)N(CCN2CCC(C(=O)c3ccc(F)cc3)CC2)c2ccccc21`, the “activity change, positive = activation” value is -2.85%. `NNc1nncc2ccccc12`: the “activity change, positive = activation” value was -7.51%. As to `O=c1c(O)c(-c2ccc(O)cc2O)oc2cc(O)cc(O)c12`, the “activity change, positive = activation” value was -1.86%. Consider `CCOC(=O)C(C)Oc1cccc2c(=O)n(CC(=O)Nc3ccc4c(c3)OCCO4)ccc12` (configuration not stated), for which the “activity change, positive = activation” value is 1.13%. Under `O=C1c2c(O)cc(O)cc2OC(c2ccc(O)c(O)c2)C1O` (configuration not stated) stands -15.6%; under `Nc1nc(OCc2ccccc2)c2[nH]cnc2n1`, 3.17%.

For `CC(C)c1ccc2c(c1)c(SC(C)(C)C)c(CC(C)(C)C(=O)O)n2Cc1ccc(Cl)cc1`, the “activity change, positive = activation” value is -2.67%. Under `COc1cc2c(cc1OC)C1CC(=O)C(CC(C)C)CN1CC2` (configuration not stated) stands 0.198%. For the compound `O=C(O)c1cccnc1Nc1cccc(C(F)(F)F)c1`, the “activity change, positive = activation” value is -2.82%.

Consider `Nc1nc(N)c(N=O)c(OCC2CCCCC2)n1`, for which the “activity change, positive = activation” value was -2.76%. In the case of `O=C1NC(=O)C(c2ccccc2[N+](=O)[O-])=C1Nc1ccc(O)c(Cl)c1`, the “activity change, positive = activation” value was -34.9%. As to `NC(=NCc1ccccc1)NC(=O)c1nc(Cl)c(N)nc1N`, the “activity change, positive = activation” value is -4.53%.

As to `Nc1ccn([C@@H]2O[C@H](CO)[C@@H](O)C2O)c(=O)n1` (some centres not stated), the “activity change, positive = activation” value was -1.83%.

As to `C[C@H](Cc1ccc(O)c(O)c1)[C@@H](C)Cc1ccc(O)c(O)c1`, the “activity change, positive = activation” value is -31.9%. Under `CN(C)CCCC1(c2ccc(F)cc2)OCc2cc(C#N)ccc21` (configuration not stated) stands 1.52%. Take `COc1cc2nc(N3CCN(C(=O)C4CCCO4)CC3)nc(N)c2cc1OC` (configuration not stated): the “activity change, positive = activation” value is 2.59%. In the case of `O=c1cc(N2CCOCC2)oc2c(-c3ccccc3)cccc12`, the “activity change, positive = activation” value is -11.4%. Regarding `CC(=O)O[C@H]1C(=O)[C@@]2(C)C([C@H](OC(=O)c3ccccc3)[C@]3(O)C[C@H](OC(=O)[C@H](O)[C@@H](NC(=O)c4ccccc4)c4ccccc4)C(C)=C1C3(C)C)[C@]1(OC(C)=O)CO[C@@H]1C[C@@H]2O` (some centres not stated), the “activity change, positive = activation” value is -6.37%.

For `COc1ccccc1N1CCN(CCN(C(=O)C2CCCCC2)c2ccccn2)CC1`, the “activity change, positive = activation” value was 0.461%.

Regarding `CNC[C@H](O)c1ccc(O)c(O)c1`, the “activity change, positive = activation” value is -35.5%. `O=c1c(O)c(-c2cc(O)c(O)c(O)c2)oc2cc(O)cc(O)c12`: the “activity change, positive = activation” value is 25.6%. Take `CC(=O)N1CCN(c2ccc(OC[C@H]3CO[C@](Cn4ccnc4)(c4ccc(Cl)cc4Cl)O3)cc2)CC1`: the “activity change, positive = activation” value was -2.47%. As for `Cc1cccc(C#Cc2ccccc2)n1`, the “activity change, positive = activation” value was -1.91%. Consider `O=c1ccc2ccc(O)c(O)c2o1`, for which the “activity change, positive = activation” value is -24.5%. Under `O=C(c1ccccc1)c1ccc2n1CCC2C(=O)O` (configuration not stated) stands -1.4%; under `Oc1ccc(-c2nc(-c3ccc(F)cc3)c(-c3ccncc3)[nH]2)cc1`, 0.724%; under `OC(CN1CCN(c2cccc(Cl)c2)CC1)C(c1ccccc1)c1ccccc1` (configuration not stated), -1%.

Turning to `Oc1ccc2ccccc2c1SSc1c(O)ccc2ccccc12`, the “activity change, positive = activation” value is 20.2%. Take `O=Nc1c(-c2c(O)[nH]c3cc(Br)ccc23)[nH]c2ccccc12`: the “activity change, positive = activation” value is -9.33%. Under `Cc1c(OCC(F)(F)F)ccnc1CS(=O)c1nc2ccccc2[nH]1` (configuration not stated) stands -0.719%; under `O=C(CCc1ccc(O)cc1)c1c(O)cc(O)cc1O`, -1.32%; under `CC1(C)NC(=O)N(c2ccc([N+](=O)[O-])c(C(F)(F)F)c2)C1=O`, -2.42%.

Take `NCCCCNCCCN`: the “activity change, positive = activation” value was -1.74%. With `O=C1c2ccccc2-c2n[nH]c3cccc1c23` the figure was -31.2%; with `C[C@@H](N)C1CCC(C(=O)Nc2ccncc2)CC1` (some centres not stated), -1.85%.

On to `COc1ccc2cc([C@H](C)C(=O)O)ccc2c1`, for which the “activity change, positive = activation” value is -8.13%.
